Marburg entry inh – Marburg virus entry inhibition; Marburg virus pseudotyped entry inhibition, cell reporter; Potency, µM (titrated, usually from 37.8 µM), for the others: top-dose activity change, negative = inhibition, most hits filed as inhibitors; 300,000 tested, 1.8% active; calls by dose curve; tested in HEK293 cells; note: potency is the fitted concentration of half-maximal effect; % is set by controls: 0 for no effect and ±100 for the full control effect
Lassa entry inh – Lassa virus entry inhibition | Lassa virus pseudotype entry inhibition, cell reporter | AID 540256 | Potency, µM (top dose mostly 37.9 µM), inactives show at the highest dose activity change, negative = inhibition, hits mostly inhibitors | 300,000 tested, 1.2% active; calls by dose curve; tested in HEK293 cells; note: potency is the fitted concentration of half-maximal effect; % is set by controls: 0 for no effect and ±100 for the full control effect; nearly all actives have a fitted effect of over 50% in size
VACV mCherry inh – inhibitors of vaccinia virus infection (mCherry reporter signal); Potency, µM (highest dose often 36.5 µM), inactives show top-dose activity change, negative = inhibition, most hits filed as inhibitors; 310,000 tested, 0.63% active; AID 720579; Vaccinia virus mCherry reporter infection, fluorescence; calls by dose curve; tested in A549 cells; note: potency is the fitted concentration of half-maximal effect; % is set by controls: 0 for no effect and ±100 for the full control effect; nearly all actives have a fitted effect of over 35% in size
Shiga toxin inh – blocks Shiga toxin action in Vero cells; 290,000 tested, 9.2% active; Vero cells, Shiga toxin protein synthesis inhibition reporter; inhibition, % at 38.7 µM; AID 2315; in the data active = inhibition mostly above about 28%, no sharp cut-off; inactive = mostly below about 43%; note: 0% is about no effect
VACV Venus inh – vaccinia inhibition (Venus reporter); 330,000 tested, 0.46% active; Vaccinia virus Venus reporter expression, fluorescence; AID 720580; Potency, µM (highest dose often 36.5 µM), for inactives: at the top dose activity change, negative = inhibition, actives largely listed as inhibitors; calls by dose curve; tested in A549 cells; note: potency is the fitted concentration of half-maximal effect; % is set by controls: 0 for no effect and ±100 for the full control effect; nearly all actives have a fitted effect of over 30% in size
Cycloheximide cs – counter-screen hit for Shiga toxin inhibitors, cycloheximide; cell reporter, cycloheximide protein synthesis inhibition counterscreen; max response, %; 300,000 tested, 12% active; in the data active = max response mostly above about 13%, no sharp cut-off; inactive = mostly below about 14%; note: read at 38.3 µM for the half of the compounds with a filed dose; 0% is about no effect
Starred values were filed as active, the others as inactive; i = inactive; ? = inconclusive; / = no result shown; + = active, no number; ! = a repeat was not active; [ ] = another dose, or the depositor's remark. The sample as a whole holds a higher share of hits than the screen did.

SMILES	Marburg entry inh	Lassa entry inh	VACV mCherry inh	Shiga toxin inh	VACV Venus inh	Cycloheximide cs
Cc1ccc(NC(=O)C(NCc2ccccn2)c2ccccc2)cc1 (stereo unspecified)	?	3%	i	101*	-16%	37*
N#Cc1nc(Cc2ccccc2)oc1N1CCC(Cc2ccccc2)CC1	-18%	7.1µM*	/	29	-12%	-5
O=C(NCc1ccccc1Cl)c1ccc2c(O)c(S(=O)(=O)c3ccccc3)c(=O)[nH]c2c1	/	16%[46.1 µM]	-8%	/	-8%	/
Cc1oc2ccc(O)cc2c1C(=O)c1ccc(Cl)cc1	1%	21%	?	69	?	17*
N/C(CC(=O)Nc1ccc(F)c(Cl)c1)=N\OC(=O)c1cccs1	?	-6%	-15%	25	-15%	-2
C[C@@H](NC(=O)c1coc(=O)c(Br)c1)c1ccccc1	?	?	/	26	-8%	20*
COc1cccc(CN2CC(C(=O)NCCCc3ccncc3)CCC2=O)c1 (stereo unspecified)	?	-10%	-7%	-10	-19%	-4
Cc1cc(C(=O)N/N=C/c2ccccc2Br)no1	14%	?	i	60*	-7%	36*
O=C(N/N=C/c1cc(O)ccc1Br)c1cccnc1	/	/	/	2	/	-3
CC1(C)Cc2c(sc3c2c(N)nc(=S)n3Cc2ccc(Br)cc2)CO1	16%[46.1 µM]	3%	i	-4	-5%	-3
O=C(CSc1nc2ccccc2s1)NC1CCCC1	?	10%	-7%	32	-9%	7
CCOc1ccccc1NC(=O)Cn1nnc2sc3c(c2c1=O)CCC(C(C)(C)C)C3 (stereo unspecified)	?	24%[46.1 µM]	-10%	/	-17%	/
CN(C)S(=O)(=O)N1CCN(c2ccnc3cc(Cl)ccc23)CC1	/	/	/	10	/	4
Cc1cc(N2C(=O)C(O)=C(C(=O)c3cc4ccccc4o3)C2c2cccs2)no1 (stereo unspecified)	-10%[46.1 µM]	8%	-4%	40	-15%	19*
CSc1cc2c(s1)c1cnn(Cc3ccccc3F)c(=O)c1n2C	/	/	/	-12	/	-11
COC(=O)C1=C(C(=O)OC)[C@@H]2Nc3ccccc3[C@@]23C[C@@H](C(=O)OC)N(C(=O)COCc2ccccc2)C3=N1	6%[14.2 µM]	?	-2%	/	?	/
CC(C)(C)NCC(O)COc1ccccc1C(=O)CCc1ccccc1 (stereo unspecified)	10µM*	-1%	?	-15	?	-4
CCN(CC)c1ccc2cc(-c3nc(-c4cccs4)no3)c(=O)oc2c1	/	-2%[46.1 µM]	-12%	/	16%	/
COc1ccccc1O	/	/	-22%	-3	-8%	5
Cc1cc(-c2csc(N)n2)c(C)n1Cc1ccco1	?	3%	/	33	/	36*
COc1ccc(-n2c(C)cc(/C=C(\C#N)C(=O)NCc3ccco3)c2C)cc1	14%	-1%	i	51*	-10%	47*
CC(=O)N(c1ccc2ccccc2c1)C1SC(=O)N(c2cccc(C)c2)C1=O (stereo unspecified)	/	/	-7%	/	-9%	/
COc1cccc(NC(=O)c2cccnn2)c1	/	/	/	18	/	21*
O=C1NC(c2ccccc2)=C(c2nc3ccccc3s2)C(c2ccc(F)cc2)N1 (stereo unspecified)	23µM*	?	/	-16	/	0
Cc1nc(N)sc1C(=O)NN	-1%[46.1 µM]	-7%	-2%	82*	-3%	23*
SMILES	Marburg entry inh	Lassa entry inh	VACV mCherry inh	Shiga toxin inh	VACV Venus inh	Cycloheximide cs
COc1ccc(CC(=O)Nc2ccc(-c3nc4ccccc4s3)cc2Cl)cc1	/	8%[46.1 µM]	-14%	/	-7%	/
Cc1ccc(NC(=O)C2CC(=O)N(c3ccc(OC(C)C)cc3)C2)cc1 (stereo unspecified)	/	-19%[46.1 µM]	-12%	/	-13%	/
COc1cc(CNc2ccc(N3CCN(C(C)=O)CC3)cc2)ccc1OCc1ccc(F)cc1	?	-7%	?	75*	-26%	25*
Cc1sc2nc(CN3CCCC3)nc(N3CCN(S(=O)(=O)c4cccs4)CC3)c2c1C	15µM*!	-7%	/	-21	/	-11
O=C(Cc1ccccc1)Nc1ccc(NC(=O)c2ccccc2)nc1	?	5%	-12%	174*	-8%	38*
O=C(OCC(=O)c1ccccc1Br)c1ccncc1	0%	?	-12%	63*	-2%	24*
CCOC(=O)C1(Cc2ccccc2C)CCCN(C(=O)CCn2nccc2C)C1 (stereo unspecified)	-25%[46.1 µM]	-17%	i	19	-4%	-3
O=C(Cc1ccc(Cl)cc1)Nc1ccc(-c2nnc(-c3ccco3)o2)cc1	4%	?	-27%	15	?	-2
N#C/C(=N\Nc1cccc2ccccc12)c1nnc2n1CCCCC2	8%	/	/	3	/	14*
COc1ccc(Nc2ncc3c(n2)CC(c2ccc(C)cc2)CC3=O)cc1 (stereo unspecified)	?	0.23µM*	/	-6	/	2
CCOC(=O)c1cnc(-n2nc(C)cc2C)nc1NNc1ncc(-c2ccccc2)cn1	11µM*	?	?	16	?	-1
CC(=O)NCCc1nc2ccccc2n1CCc1ccccc1	?	1%[46.1 µM]	-14%	-23	-16%	-2
C/C(=C\C(=O)c1ccc(Br)cc1)NNC(=O)c1ccccc1	?	5%	-12%	/	-13%	/
Cc1cc(C(=O)COC(=O)c2ccc[nH]c2=O)c(C)n1C1CC1	-17%	2%	-14%	58*	-6%	27*
COc1ccc(-c2cc(C(=O)NCCCn3ccnc3)no2)cc1OC	?	1%	-9%	-9	-8%	-2
COc1ccc(C(=O)NNS(=O)(=O)c2ccccc2)cc1	?	1%	-7%	55	-7%	17*
Cn1c(SC/C=C/c2ccccc2)nnc1-c1cnccn1	5%	-3%	/	-2	-14%	10
COc1ccc(N2CCN(C(c3ccc(C)cc3)c3nnnn3C(C)(C)C)CC2)cc1 (stereo unspecified)	/	/	i	/	-10%	/
Cc1ccc(CCNC(=O)c2cc3sccc3n2Cc2ccc(F)cc2)cc1	10%[46.1 µM]	-21%[46.1 µM]	-12%	/	0%	/
COc1ccc(NC(=O)c2ccc3c(c2)OCO3)cc1	/	/	/	44	/	33*
CCN(CC)S(=O)(=O)c1cccc(N=NC2=C(O)CCCC2=O)c1	11%	?	-8%	-14	2%	-2
CC(C)c1ccc(C(=O)N(c2ccccn2)C(C)c2ccco2)cc1 (stereo unspecified)	1%	?	/	90*	/	30*
Cc1cc(N2CCCC2)ccc1/C=C1/C(=O)N(C)C(=S)N1C	?	-24%[46.1 µM]	-7%	16	-3%	7
COc1ccccc1NC(=O)COC(=O)Cc1c[nH]c2ccccc12	-2%	11µM*	i	15	3%	12
CCOc1ccc(/C=C/C(O)=C2/C(=O)NC3(C)CC2c2ccccc2O3)cc1OC (stereo unspecified)	?	?	?	-14	?	-14
SMILES	Marburg entry inh	Lassa entry inh	VACV mCherry inh	Shiga toxin inh	VACV Venus inh	Cycloheximide cs
CC(C)(C)NC(=O)c1cc(-c2ccccc2)n[nH]1	5%	-7%	i	11	-6%	4
c1ccc(CSc2nnc(-c3cccnc3)o2)cc1	12%	18%	/	74*	-19%	31*
O=C1CCN(Cc2ccccc2)CCN1[C@H](CSc1ccccc1)Cc1ccccc1	/	/	-16%	-7	-9%	-1
Cn1ccnc1SCc1nc2c(cnn2-c2ccccc2)c(=O)[nH]1	0%	-8%	i	-7	9%	-2
NC(=O)c1ccsc1NC(=O)COC(=O)Cc1cccc2ccccc12	7.1µM*	-28%	-13%[1.46 µM]	-4	?	-2
CC(C)(C)c1ccc(C(O)c2ncc(-c3ccc4ccccc4c3)[nH]2)cc1 (stereo unspecified)	/	/	22%	/	-1%	/
Fc1ccccc1/C=C/c1ccc2ccccc2n1	?	2.5µM*	-4%	72*	-19%	51
CCc1c(C)nc(Nc2nc(C)c3ccc(OC)cc3n2)[nH]c1=O	-6%	-10%	?	-11	?	0

Assay outcomes (PubChem)
